Values joined by “and” are separate entries in the source; they are usually repeats but may differ in a detail not shown here. Equal values may be shown once. About 2,000 (36%) of roughly 5,500 compounds were called active. Another 18% or so got no clear call; they are omitted. Rule as the data show it: active = normalized growth mostly below about 0.91 (no sharp cut-off); inconclusive = no clear call, values can overlap the other calls; inactive = mostly above about 0.92. This is one part of the list.
Assay: chemical genetic growth profiling, strain panel (AID 1159580);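 also: tested at 20 µM; growth read once vehicle control cultures reached saturation at 30 °C; 1 = growth at the plate median or of vehicle wells; lower values mean less growth of the strain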
Conditions: S. cerevisiae deletion strains, growth OD
[1] = locus YPL055C, strain LGE1, stronger effect = lower value
[2] = locus YPL241C, strain CIN2, stronger effect = lower value

Measured: normalized growth

Cc1cc(C)c(NC(=O)C[C@H](CC(=O)O)c2cccc3ccccc23)c(C(=O)N2CCC3(CCCC3)CC2)c1
inactive: locus YAL040C, strain CLN3, stronger effect = lower value 1.01 | locus YCL061C, strain MRC1 (second series), stronger effect = lower value 0.986 | locus YDR363W, strain ESC2, stronger effect = lower value 0.973 | locus YER002W, strain NOP16, stronger effect = lower value 0.975 | locus YGR078C, strain PAC10, stronger effect = lower value 0.972 | locus YGR229C, strain SMI1, stronger effect = lower value 1.01 | locus YMR263W, strain SAP30, stronger effect = lower value 0.995 | locus YNL175C, strain NOP13, stronger effect = lower value 0.976 | locus YNL197C, strain WHI3, stronger effect = lower value 0.964 | locus YNL224C, strain SQS1, stronger effect = lower value 0.977 | locus YNL322C, strain KRE1, stronger effect = lower value 0.99 | locus YOR083W, strain WHI5 (second series), stronger effect = lower value 0.977 | [1] 0.972 | [2] 0.987

CC(C)(C#N)O[C@@H]1O[C@H](CO)[C@@H](O)[C@H](O)[C@H]1O
inactive: locus YAL013W, strain DEP1, stronger effect = lower value 1 | locus YAL021C, strain ccr4, stronger effect = lower value 1.01 | locus YAL026C, strain drs2, stronger effect = lower value 1 | locus YAL030W, strain snc1, stronger effect = lower value 1 | locus YBL061C, strain skt5, stronger effect = lower value 0.998 | locus YBR009C, strain hhf1, stronger effect = lower value 1 | locus YBR021W, strain FUR4, stronger effect = lower value 1.1 | locus YBR023C, strain chs3, stronger effect = lower value 1 | locus YBR171W, strain sec66, stronger effect = lower value 1.01 | locus YBR229C, strain ROT2, stronger effect = lower value 0.997 | locus YBR231C, strain swc5, stronger effect = lower value 0.998 | locus YBR279W, strain paf1, stronger effect = lower value 1.01 | locus YCL011C, strain gbp2, stronger effect = lower value 1.01 | locus YCL016C, strain dcc1, stronger effect = lower value 1 | locus YCL029C, strain bik1, stronger effect = lower value 0.993 | locus YCL069W, strain vba3, stronger effect = lower value 0.997 | locus YCR088W, strain abp1, stronger effect = lower value 1.01 | locus YDL005C, strain med2, stronger effect = lower value 0.993 | locus YDL035C, strain GPR1, stronger effect = lower value 1.02 | locus YDL040C, strain nat1, stronger effect = lower value 1.01 | locus YDL074C, strain BRE1, stronger effect = lower value 1.02 | locus YDL101C, strain DUN1, stronger effect = lower value 1.01 | locus YDL185W, strain tfp1, stronger effect = lower value 0.983 | locus YDL192W, strain arf1, stronger effect = lower value 0.988 | locus YDR001C, strain nth1, stronger effect = lower value 1.01 | locus YDR069C, strain doa4, stronger effect = lower value 1.03 | locus YDR101C, strain arx1, stronger effect = lower value 0.997 | locus YDR137W, strain rgp1, stronger effect = lower value 1.02 | locus YDR150W, strain NUM1, stronger effect = lower value 1.02 | locus YDR159W, strain sac3, stronger effect = lower value 0.965 | locus YDR162C, strain NBP2, stronger effect = lower value 1.05 | locus YDR195W, strain ref2 0.98 | locus YDR297W, strain sur2, stronger effect = lower value 1.01 | locus YDR318W, strain mcm21, stronger effect = lower value 1 | locus YDR334W, strain swr1, stronger effect = lower value 1 | locus YDR335W, strain msn5, stronger effect = lower value 1 | locus YDR388W, stronger effect = lower value 0.992 | locus YDR392W, strain spt3, stronger effect = lower value 1.02 | locus YDR502C, strain sam2, stronger effect = lower value 0.998 | locus YEL003W, strain gim4, stronger effect = lower value 1.01 | locus YEL037C, strain rad23, stronger effect = lower value 1.01 | locus YEL061C, strain CIN8 (second series), stronger effect = lower value 1.02 | locus YEL061C, strain CIN8, stronger effect = lower value 1 | locus YER015W, strain faa2, stronger effect = lower value 0.998 | locus YER016W, strain bim1, stronger effect = lower value 0.999 | locus YER110C, stronger effect = lower value 0.985 | locus YER111C, strain swi4, stronger effect = lower value 1.01 | locus YER155C, strain BEM2 (second series), stronger effect = lower value 1.02 | locus YER155C, strain BEM2, stronger effect = lower value 0.99 | locus YER167W, strain BCK2, stronger effect = lower value 1.01 | locus YFR010W, strain ubp6, stronger effect = lower value 1.01 | locus YGL078C, strain dbp3, stronger effect = lower value 0.989 | locus YGL086W, strain mad1, stronger effect = lower value 0.997 | locus YGL167C, strain pmr1, stronger effect = lower value 1 | locus YGL173C, strain kem1, stronger effect = lower value 1 | locus YGL227W, strain vid30, stronger effect = lower value 1 | locus YGL240W, strain doc1, stronger effect = lower value 1.01 | locus YGL248W, strain PDE1, stronger effect = lower value 1.01 | locus YGL253W, strain hxk2, stronger effect = lower value 1 | locus YGR135W, strain pre9, stronger effect = lower value 0.975 | locus YGR252W, strain gcn5, stronger effect = lower value 0.979 | locus YHR013C, strain ard1, stronger effect = lower value 0.996 | locus YHR027C, strain rpn1, stronger effect = lower value 0.984 | locus YHR030C, strain SLT2, stronger effect = lower value 0.997 and 1.06 | locus YHR079C, strain IRE1 (second series), stronger effect = lower value 0.994 | locus YHR079C, strain IRE1, stronger effect = lower value 1.07 | locus YHR094C, strain hxt1, stronger effect = lower value 0.984 | locus YHR129C, strain ARP1, stronger effect = lower value 1 | locus YHR142W, strain chs7, stronger effect = lower value 1 | locus YHR200W, strain rpn10, stronger effect = lower value 0.995 | locus YIL066C, strain RNR3, stronger effect = lower value 1.02 | locus YIL073C, strain SPO22, stronger effect = lower value 1 | locus YIL125W, strain kgd1, stronger effect = lower value 1 | locus YIR030C, strain dcg1, stronger effect = lower value 0.998 | locus YJL092W, strain hpr5, stronger effect = lower value 1 | locus YJL095W, strain BCK1 (second series), stronger effect = lower value 1.01 | locus YJL095W, strain BCK1, stronger effect = lower value 1.05 and 0.974 | locus YJL115W, strain asf1, stronger effect = lower value 0.999 | locus YJL129C, strain trk1, stronger effect = lower value 1.03 | locus YJL134W, strain LCB3, stronger effect = lower value 0.993 | locus YJL154C, strain vps35, stronger effect = lower value 1.01 | locus YJL164C, strain tpk1, stronger effect = lower value 1 | locus YJL166W, strain qcr8, stronger effect = lower value 1.01 | locus YJL168C, strain set2, stronger effect = lower value 1 | locus YJL187C, strain SWE1 (second series), stronger effect = lower value 1.03 | locus YJL187C, strain SWE1, stronger effect = lower value 1 | locus YJR043C, strain POL32, stronger effect = lower value 1.02 | locus YJR066W, strain TOR1, stronger effect = lower value 0.981 | locus YJR075W, strain HOC1, stronger effect = lower value 1.02 | locus YKL009W, strain mrt4, stronger effect = lower value 0.982 | locus YKL068W, stronger effect = lower value 0.998 | locus YKL085W, strain MDH1 (second series), stronger effect = lower value 1.01 | locus YKL085W, strain MDH1, stronger effect = lower value 1.01 | locus YKL160W, strain elf1, stronger effect = lower value 1 | locus YKL190W, strain CNB1, stronger effect = lower value 1.02 | locus YKR001C, strain vps1, stronger effect = lower value 1 | locus YKR026C, strain gcn3, stronger effect = lower value 0.997 | locus YKR091W, strain srl3, stronger effect = lower value 1 | locus YLL001W, strain dnm1, stronger effect = lower value 1.01 | locus YLL026W, stronger effect = lower value 0.99 | locus YLL041C, strain sdh2, stronger effect = lower value 1.01 | locus YLR027C, strain aat2, stronger effect = lower value 1 | locus YLR039C, strain RIC1, stronger effect = lower value 1.05 | locus YLR058C, strain SHM2, stronger effect = lower value 1.01 | locus YLR102C, strain apc9, stronger effect = lower value 0.983 | locus YLR113W, strain HOG1, stronger effect = lower value 0.999 | locus YLR221C, strain rsa3, stronger effect = lower value 1.03 | locus YLR258W, strain gsy2, stronger effect = lower value 1.01 | locus YLR262C, strain YPT6 (second series), stronger effect = lower value 1.01 | locus YLR262C, strain YPT6, stronger effect = lower value 1.07 | locus YLR268W, strain sec22, stronger effect = lower value 1 | locus YLR320W, strain mms22, stronger effect = lower value 0.999 | locus YLR330W, strain CHS5, stronger effect = lower value 0.994 | locus YLR342W, strain FKS1 (second series), stronger effect = lower value 1.02 | locus YLR342W, strain FKS1, stronger effect = lower value 1 | locus YLR357W, strain rsc2, stronger effect = lower value 0.971 | locus YLR370C, strain arc18, stronger effect = lower value 1 | locus YLR371W, strain rom2, stronger effect = lower value 0.982 | locus YLR384C, strain iki3, stronger effect = lower value 0.986 | locus YLR418C, strain cdc73, stronger effect = lower value 1.01 | locus YML016C, strain PPZ1, stronger effect = lower value 0.987 | locus YML032C, strain rad52, stronger effect = lower value 1.01 | locus YML120C, strain ndi1, stronger effect = lower value 0.994 | locus YML124C, strain tub3, stronger effect = lower value 0.994 | locus YMR058W, strain fet3, stronger effect = lower value 0.999 | locus YMR078C, strain ctf18, stronger effect = lower value 0.976 | locus YMR125W, strain sto1, stronger effect = lower value 1 | locus YMR129W, stronger effect = lower value 0.996 | locus YMR205C, strain PFK2, stronger effect = lower value 1.02 | locus YMR223W, strain ubp8, stronger effect = lower value 0.984 | locus YMR231W, strain pep5, stronger effect = lower value 0.996 | locus YMR307W, strain GAS1, stronger effect = lower value 0.96 | locus YNL067W, strain RPL9B, stronger effect = lower value 1.04 | locus YNL071W, strain lat1, stronger effect = lower value 1.01 | locus YNL183C, strain NPR1, stronger effect = lower value 0.973 | locus YNL209W, strain ssb2, stronger effect = lower value 1.01 | locus YNL233W, strain BNI4, stronger effect = lower value 1.02 | locus YNL248C, strain rpa49, stronger effect = lower value 0.984 | locus YNL250W, strain rad50, stronger effect = lower value 0.978 | locus YNL271C, strain bni1, stronger effect = lower value 0.987 | locus YNL298W, strain CLA4, stronger effect = lower value 0.987 | locus YNL307C, strain MCK1, stronger effect = lower value 1.02 | locus YNL322C, strain KRE1 (second series), stronger effect = lower value 0.993 | locus YNR049C, strain mso1, stronger effect = lower value 1 | locus YNR052C, strain pop2, stronger effect = lower value 0.984 | locus YOL006C, strain TOP1, stronger effect = lower value 1.06 | locus YOL012C, strain htz1 0.871 | locus YOL147C, strain pex11, stronger effect = lower value 0.995 | locus YOR001W, strain rrp6, stronger effect = lower value 1.01 | locus YOR061W, strain CKA2, stronger effect = lower value 0.997 | locus YOR069W, strain VPS5, stronger effect = lower value 0.99 | locus YOR070C, strain gyp1, stronger effect = lower value 1.01 | locus YOR080W, strain dia2, stronger effect = lower value 1.01 | locus YOR083W, strain WHI5, stronger effect = lower value 1.01 | locus YOR106W, strain vam3, stronger effect = lower value 1.04 | locus YOR136W, strain idh2, stronger effect = lower value 0.985 | locus YOR144C, strain elg1, stronger effect = lower value 0.997 | locus YOR184W, strain ser1, stronger effect = lower value 1.03 | locus YOR231W, strain MKK1, stronger effect = lower value 1.01 | locus YOR265W, strain rbl2, stronger effect = lower value 1.01 | locus YOR270C, strain vph1, stronger effect = lower value 1.22 | locus YOR290C, strain snf2, stronger effect = lower value 1.02 | locus YOR316C, strain cot1, stronger effect = lower value 0.983 | locus YPL051W, strain arl3, stronger effect = lower value 1.01 | [1] 1.06 | locus YPL078C, strain atp4, stronger effect = lower value 1.01 | locus YPL106C, strain sse1, stronger effect = lower value 0.985 | locus YPL240C, strain hsp82, stronger effect = lower value 0.995 | [2] 1.01 | locus YPL256C, strain CLN2, stronger effect = lower value 1.06 | locus YPR119W, strain clb2, stronger effect = lower value 0.996 | locus YPR141C, strain kar3, stronger effect = lower value 0.982 | locus YPR163C, strain tif3, stronger effect = lower value 0.997 | locus YPR167C, strain met16, stronger effect = lower value 1.01 | strain wtn01, stronger effect = lower value 0.984

From PubChem BioAssay AID1159580 (chemical genetic matrix, 2015)
